Compound activity from PubChem.
sEH inhibitor = soluble epoxide hydrolase inhibitors, primary screen, biochemical, human sEH; recombinant human sEH enzymatic activity assay; AID 707, 2007; Bifunctional epoxide hydrolase 2 (Homo sapiens), P34913; inhibition, % at 2 µM; actives 0.34% (n = 91,000); in the data active = inhibition above about 80%
CYP2C19 inh = blockers of cytochrome P450 2C19 activity – biochemical, luminescence, ADME assay, primary screen; inhibition, % at 5 µM; CYP2C19 Supersomes, luciferin-H EGE luminescence, 30 min; actives 21% (n = 96,000);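 active = CYP2C19 inhibition above a set limit at 5 µM in the primary screen, cut at about 50% in these data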;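 note: plate controls were negative control wells for no effect and 2.5 mM tranylcypromine positive control for full effect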
Target sequence (P33261 whole entry, looked up): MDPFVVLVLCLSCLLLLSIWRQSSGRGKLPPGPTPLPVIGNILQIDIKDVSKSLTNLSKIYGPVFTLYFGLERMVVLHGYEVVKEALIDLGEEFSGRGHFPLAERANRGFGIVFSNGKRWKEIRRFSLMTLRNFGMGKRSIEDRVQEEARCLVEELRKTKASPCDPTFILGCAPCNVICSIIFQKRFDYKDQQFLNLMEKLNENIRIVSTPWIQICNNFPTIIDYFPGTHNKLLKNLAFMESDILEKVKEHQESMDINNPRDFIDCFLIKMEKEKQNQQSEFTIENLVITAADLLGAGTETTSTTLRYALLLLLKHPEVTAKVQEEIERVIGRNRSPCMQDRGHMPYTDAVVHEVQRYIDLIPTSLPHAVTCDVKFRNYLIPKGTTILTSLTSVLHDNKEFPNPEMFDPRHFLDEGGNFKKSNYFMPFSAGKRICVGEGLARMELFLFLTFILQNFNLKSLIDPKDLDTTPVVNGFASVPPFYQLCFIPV
CYP2C9 inhib = blockers of cytochrome P450 2C9 activity – biochemical, luminescence, ADME assay, primary screen; P11712; CYP2C9 Supersomes, luciferin-H conversion; inhibition, % at 5 µM; actives 20% (n = 96,000); AID 777, 2007;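 active = blocking of liver enzyme CYP2C9 beyond about 50% at 5 µM, limit read from the data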
CYP2C19 act = human CYP2C19 activators, primary screen, biochemical, luminescence. Cytochrome P450 2C19 (Homo sapiens), P33261. recombinant CYP2C19, luciferin-H EGE luminescence; hits give high values; 0 = fully inhibited enzyme, 1 = untreated enzyme. activation factor at 5 µM. 96,000 tested, under 10 active. AID 1025, 2008;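 active = activation factor of at least 2 at 5 µM in the primary screen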;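 note: 0 = wells with 2.5 mM tranylcypromine and 1 = vehicle-only wells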
CYP2C9 activ = human CYP2C9 activators, primary screen, biochemical, luminescence. Cytochrome P450 2C9 (Homo sapiens), P11712. recombinant CYP2C9, luciferin-H conversion; hits give high values; factor 1 = untreated enzyme, 0 = blocked. activation factor at 5 µM. actives 1.4% (n = 96,000). AID 1024, 2008;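 active = activation factor of 2 or more for CYP2C9 at a 5 µM dose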;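 note: 0 = sulfaphenazole-blocked wells and 1 = vehicle-only wells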
sEH activator = soluble epoxide hydrolase activators, primary screen, biochemical, human sEH. Bifunctional epoxide hydrolase 2 (Homo sapiens), P34913. purified human sEH enzymatic activity, activator screen. activation, % at 2 µM. actives 0.04% (n = 91,000); in the data active = activation above about 37%
Numbers without * were called inactive; x = no result shown. Hits are enriched below; roughly 27% of the tested compounds scored in any of these assays.

SMILES	sEH inhibitor	CYP2C19 inh	CYP2C9 inhib	CYP2C19 act	CYP2C9 activ	sEH activator
CC(C)CNS(=O)(=O)c1ccc(CCC(=O)NCc2cccnc2)cc1	-16	0	32	1	0.7	17
[O-][n+]1c2ccc3nonc3c2nn1-c1ccccc1Cl	x	43	20	0.6	0.8	x
Cc1ccc2cccc(NC(=O)c3ccc(Br)o3)c2n1	-7	-8	-46	1.1	1.5	5
CCOc1ccc(CCNC(=O)C2CCCN(c3nnc(-n4cccc4)s3)C2)cc1OCC (stereo not given)	10	49	60*	0.5	0.4	-10
CCOC(=O)C1CCN(S(=O)(=O)c2c(C)n(C)c(=O)n(C)c2=O)CC1	-2	2	-7	1	1.1	1
O=C1OCC(CO)(CO)N=C1NNc1cc(Cl)ccc1Cl	4	77*	56*	0.2	0.4	-2
CCCOC(=O)c1ccc(NC(=O)COC)cc1	5	9	28	0.9	0.7	-4
Cc1cc(OCC(=O)Nc2ccc3c(c2)OCCO3)ccc1Cl	x	17	15	0.8	0.9	x
Cc1cccc(Nc2nc(-c3ccccn3)cs2)n1	2	58*	52*	0.4	0.5	1
COc1ccc(C(=O)N2c3ccc(F)cc3CCC2C)cc1OC (stereo not given)	27	-2	2	1	1	-27
Cc1cc(C)cc(NC(=O)C2(c3ccccc3)CC2(Cl)Cl)c1 (stereo not given)	10	28	43	0.7	0.6	-11
CCn1c(SCC(=O)OC(C)C)nnc1-c1cccc(Cl)c1	x	55*	-27	0.5	1.3	x
CCOC(=O)c1oc2ccccc2c1CSc1nnnn1-c1ccc(OC)cc1	-4	16	13	0.8	0.9	0
COc1ccccc1NC(=O)c1nn(-c2cccc(C(F)(F)F)c2)ccc1=O	-13	-8	-167	1.1	2.7*	10
CC1(C)NC(=O)N(CC(O)CNC23CC4CC(CC(C4)C2)C3)C1=O (stereo not given)	-6	7	6	0.9	0.9	9
O=C(Nc1nn(Cc2ccc(Cl)cc2)cc1Br)c1ccc(COc2ccccc2Cl)o1	4	81*	86*	0.2	0.1	-6
CC(NS(=O)(=O)c1ccc(OCC(=O)N2CCOCC2)cc1)c1ccccc1 (stereo not given)	2	x	x	x	x	-1
COC(=O)c1ccc(CSc2nc3ccccc3c(=O)n2-c2ccccc2)o1	-5	44	74*	0.6	0.3	4
COc1ccc(/C=C/C(=O)c2ccccc2O)cc1CN1CCOCC1	2	58*	44	0.4	0.6	-1
COc1ccc(/C=C/C(=O)c2sc(-c3ccccc3)nc2C)cc1	x	-5	12	1	0.9	x
Cc1ccc(C(=O)c2nocc2C(=O)c2cccs2)cc1	15	62*	69*	0.4	0.3	-16
CN(C)c1ccc(-c2nn3c(-c4ccccc4Cl)nnc3s2)cc1	-12	27	13	0.7	0.9	11
CCN(CC)S(=O)(=O)c1ccc(OC)c(NS(=O)(=O)c2ccc(F)cc2)c1	-2	39	15	0.6	0.9	2
CCOc1c(CNCCN2CCOCC2)cccc1OC	-9	21	-7	0.8	1.1	6
Cc1ccc(S(=O)(=O)c2cc(C#N)c(=O)[nH]c2N)cc1	-5	-5	23	1	0.8	7
SMILES	sEH inhibitor	CYP2C19 inh	CYP2C9 inhib	CYP2C19 act	CYP2C9 activ	sEH activator
CC1CCCN(CC(=O)Nc2ccc(S(=O)(=O)N3CCCCCC3)cc2)C1 (stereo not given)	45	26	62*	0.7	0.4	-44
CCC(CC)n1[nH]c(=O)cc1N	4	x	x	x	x	-1
CS(=O)(=O)N1CCN(C(=O)c2ccc(Br)s2)CC1	3	94*	40	0.1	0.6	-5
O=C1CCSc2cccc3cccc(c23)N1	-29	9	0	0.9	1	27
Nn1c(SCC(=O)Nc2ccccc2)nnc1-c1cccnc1	10	11	8	0.9	0.9	-11
C=CCSc1nnc2nc3c(nn12)c1cc(C)ccc1n3CC=C	14	33	56*	0.7	0.4	-13
CCCCN1C(=O)/C(=C2\SC(N3CCCCC3)=NC2=O)c2ccccc21	-2	53*	90*	0.5	0.1	2
COc1cc(C2c3c(oc4ccccc4c3=O)C(=O)N2Cc2ccncc2)ccc1O (stereo not given)	-4	47	73*	0.5	0.3	6
O=C(NC(C(=O)c1ccccc1)N1CCOCC1)c1ccccc1 (stereo not given)	x	79*	91*	0.2	0.1	x
CCOc1cc(C)c(S(=O)(=O)Nc2ccc(Cl)cn2)cc1C	x	78*	95*	0.2	0.1	x
Cn1c(=O)cc(SCC(=O)NCc2ccco2)c2ccccc21	x	4	-38	1	1.4	x
CCOC(=O)Cn1c(=O)oc2cc(S(=O)(=O)N3CCN(c4ccccn4)CC3)ccc21	2	25	25	0.7	0.8	-2
CCc1cc2c(=O)c(-c3cscn3)coc2cc1O	x	-10	-17	1.1	1.2	x
O=C(c1coc(=O)c2ccccc12)N1CCN(Cc2ccccc2)CC1	4	55*	-30	0.4	1.3	-6
Cc1occc1C(=O)N1CCN(c2ncccn2)CC1	5	12	10	0.9	0.9	-3
COC(=O)c1ccc(CNC(=O)COc2ccccc2Br)o1	-13	71*	2	0.3	1	11
O=C(CN(CC1CCCO1)S(=O)(=O)c1ccc(S(=O)(=O)NC2CC2)cc1)Nc1ccccc1 (stereo not given)	3	74*	97*	0.3	0	-3
Cc1cccc(C)c1NC(=O)Cn1c(=O)n(CCC(=O)NCc2ccco2)c(=O)c2sccc21	4	4	44	1	0.6	-6
CC1CCCN(C(=O)CSc2nnc(-c3c[nH]c4ccccc34)o2)C1 (stereo not given)	7	71*	-31	0.3	1.3	-6
COC(=O)C1=C(C)Nc2nnnn2C1c1cc(OC)ccc1OC (stereo not given)	-3	30	61*	0.7	0.4	2
CCCc1nc(SCC(=O)Nc2ccccc2)c2c(=O)n(C)c(=O)n(C)c2n1	x	-6	17	1.1	0.8	x
CCCOc1ccc(CSc2nc3ccccc3[nH]2)cc1	0	39	90*	0.6	0.1	1
O=C(CSc1nnc(-c2cccs2)n1-c1cccc(Cl)c1)c1cccc2c1OCCO2	-4	72*	85*	0.3	0.2	2
CC1=CC(=O)N(c2cccc(C(F)(F)F)c2)C1c1ccc(Cl)cc1 (stereo not given)	-10	70*	40	0.3	0.6	9
O=C(CNc1ccc(Br)cc1)c1ccccc1	-7	77*	30	0.2	0.7	8
